Screening data as filed in PubChem.
In the library only some 5% were active in any assay of this set; here they are far more common.
HCMV inh: inhibitors of human cytomegalovirus | AID 1259415 | 410,000 tested, 4.5% active | activity change, negative = inhibition, % at 57.5 µM | HFF cells, HCMV-luciferase reporter, 72 h; hits give low values; in the data active means activity change below about -60%; inconclusive means no clear call, values can overlap the other calls; inactive means above about -39%
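Screen run at 2 compound doses on HFFs infected with reporter HCMV, MOI 1 PFU/cell. Luciferase activity from cell lysates at 72 h post infection gave inhibition relative to buffer-only and Salinomycin wells.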
TbPYK inhibitor: inhibitors of Trypanosoma brucei pyruvate kinase. Q57TT1. 410,000 tested, 0.12% active. TbPYK enzyme, Kinase-Glo Plus ATP luminescence, 45 min. Potency, µM (titrated, usually from 76.8 µM), for inactives: top-dose activity, negative = inhibition, hits mostly inhibitors. AID 624173; further: potency means the concentration at half of the fitted maximal effect; nearly all actives have a fitted effect of over 50% in size
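ADP (130 uM final) triggers the TbPYK reaction after compound addition; incubation is 45 min at room temperature. Kinase-Glo Plus is then added and luminescence imaged. Normalized data are fitted to concentration-effect curves.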
LmPK inhibitor: LmPK (Leishmania mexicana) enzyme inhibition. purified LmPK, Kinase-Glo ATP luminescence, 1 h. Potency, µM (doses to about 57.5 µM), for inactives: at the highest dose activity change, negative = inhibition, hits mostly inhibitors. 290,000 tested, 0.37% active; further: potency means the concentration at half of the fitted maximal effect
Target sequence (Q27686 whole entry, looked up): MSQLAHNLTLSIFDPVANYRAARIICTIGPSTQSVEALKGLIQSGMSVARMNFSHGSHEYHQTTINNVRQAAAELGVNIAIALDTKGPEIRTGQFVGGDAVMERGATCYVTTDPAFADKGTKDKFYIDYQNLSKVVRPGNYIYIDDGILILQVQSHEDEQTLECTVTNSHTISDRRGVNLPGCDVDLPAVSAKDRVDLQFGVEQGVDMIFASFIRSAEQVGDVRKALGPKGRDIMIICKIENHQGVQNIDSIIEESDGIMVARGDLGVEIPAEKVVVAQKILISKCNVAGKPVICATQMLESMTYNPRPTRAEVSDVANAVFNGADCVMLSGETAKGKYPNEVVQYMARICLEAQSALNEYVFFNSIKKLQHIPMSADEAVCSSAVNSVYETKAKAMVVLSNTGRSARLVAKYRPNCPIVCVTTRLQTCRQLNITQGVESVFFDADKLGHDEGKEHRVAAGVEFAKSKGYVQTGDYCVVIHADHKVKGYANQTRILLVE
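Pyruvate kinase activity monitored as ATP production (luciferase luminescence). Conditions: 0.1 nM enzyme, 0.5 mM PEP, 0.1 mM ADP, 1 h, RT; normalized against uninhibited and no-enzyme wells.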
Vaccinia mCherry: vaccinia inhibition (mCherry reporter); 310,000 tested, 0.63% active; Vaccinia virus mCherry reporter infection, fluorescence; AID 720579; Potency, µM (titrated, usually from 36.5 µM), without a hit: at the highest dose activity change, negative = inhibition, actives largely listed as inhibitors; calls by dose curve; tested in A549 cells; further: potency means the concentration at half of the fitted maximal effect; nearly all actives have a fitted effect of over 35% in size
Vaccinia Venus: inhibitors of vaccinia virus (Venus reporter). Vaccinia virus Venus reporter expression, fluorescence. Potency, µM (doses to about 36.5 µM), inactives show at the highest dose activity change, negative = inhibition, actives largely listed as inhibitors. 330,000 tested, 0.46% active; calls by dose curve; tested in A549 cells; further: potency means the concentration at half of the fitted maximal effect; nearly all actives have a fitted effect of over 30% in size
* = called active by the depositor; i = inactive; ? = inconclusive; . = no result given; + = active, no number. Unless noted, the call rests on the fitted dose curve; in most records, active means well fitted curve in the direction sought with a large enough effect; inconclusive means small, poorly fitted or top-dose-only effect, or another doubt; inactive means no such curve, though single readings can be large; an effect the other way counts as inactive or inconclusive. On the % scale 0 is the no-effect control and ±100 the full control effect.

SMILES | HCMV inh | TbPYK inhibitor | LmPK inhibitor | Vaccinia mCherry | Vaccinia Venus
O=C(COc1ccc(C(=S)N2CCCC2)cc1)Nc1ccc(F)cc1 | ? | 1% | 5% | -28% | -22%
Cc1ccccc1OCc1nnc(SCC(=O)Nc2ccc3c(c2)oc2ccccc23)n1C | -1 | -6% | 2% | . | .
Cc1ccc(OCc2n[nH]c(=S)n2C2CCCCC2)cc1 | 5 | ? | 8.9µM* | -1% | -8%
COc1ccc(Nc2nc(N)nc(SCc3nnc(C)s3)n2)cc1 | 109 | -2% | -1% | -20% | -10%
O=[N+]([O-])c1cc(/C=N/N/C(=N/c2ccccn2)c2ccccn2)ccc1O | -83* | -1% | -1% | ? | ?
COc1ccc(C(=O)Nc2ccc(Cl)c(S(=O)(=O)N3CCOCC3)c2)cc1 | -76* | -1% | . | i | -3%
COc1cccc(NC(=O)c2ccc(S(=O)(=O)NCc3cccnc3)cc2)c1 | -61* | 3% | -6% | -25% | -14%
O=C(COC(=O)C12CC3CC(CC(O)(C3)C1)C2)Nc1cccc(Br)c1 | -102* | -2% | . | -16% | -19%
Cc1ccc(S(=O)(=O)NC2=C(N3CCN(c4ccccc4F)CC3)C(=O)c3ccccc3C2=O)cc1 | -29 | -6% | -19% | -17% | -1%
O=C(/C=C/c1ccccc1[N+](=O)[O-])Oc1ccccc1 | . | . | -6% | . | .
CN1CCN(S(=O)(=O)c2cccc([N+](=O)[O-])c2)CC1 | 56 | -8% | . | -27% | -11%
O=C1c2cccc3c(N4CCCCC4)ccc(c23)C(=O)N1c1ccccc1O | -96* | 1% | -1% | . | .
Cc1cccc(-n2c(-c3ccoc3C)n[nH]c2=S)c1 | -5 | ? | ? | i | -13%
COc1cc(OC)cc(-c2cc3nc(C)c(CCC(=O)Nc4ccc(F)c(Cl)c4)c(C)n3n2)c1 | -62* | 3% | . | -20% | -15%
COCn1c(-c2ccc(OC)cc2)nc2ccccc21 | 78 | -9% | 22µM* | i | -22%
CCOc1ccc(S(=O)(=O)N2CCC(C(=O)NCC3CCCO3)CC2)cc1 (stereo unspecified) | -5 | -4% | -7% | . | .
Cc1ccc(Cn2c(=O)n(CC3CCC(C(=O)N4CCC(C)CC4)CC3)c(=O)c3sccc32)cc1 (stereo unspecified) | 1 | -4% | . | -18% | -25%
Cc1ccnc(NC(c2ccccc2)c2ccc3cccnc3c2O)c1 (stereo unspecified) | -78* | 68% | . | ? | ?
COc1ccc(C2(c3ccc(OC)cc3)NC(=O)N(CC(=O)Nc3ccc(OC(F)F)cc3)C2=O)cc1 | 12 | 1% | 1% | ? | ?
O=[N+]([O-])c1cccc(/C=N/n2c(-c3cccnc3)n[nH]c2=S)c1 | 12 | 2.2µM* | 11% | -13% | -8%
CCN(CC)c1ccc(CNc2ccc3c(c2)ncn3C(C)(C)C)cc1 | -68* | -6% | -1% | ? | -16%
COCCn1c(SCC(=O)/C=C2\N(C)c3ccccc3C2(C)C)nnc1-c1ccncc1 | -75* | 0% | 4% | . | .
COc1ccc(S(=O)(=O)NCc2ccncc2)cc1NC(=O)c1ccc(Cl)cc1 | -63* | 2% | . | -12% | -9%
Cc1ccc(N2CC(C(=O)Oc3cccc(N4C(=O)CCC4=O)c3)CC2=O)cc1 (stereo unspecified) | 22 | -6% | 0% | . | .
CCOC(=O)c1ccc(Nc2nc(=O)c3cccnc3s2)cc1 | ? | 0% | 4% | 10µM* | 1%
SMILES | HCMV inh | TbPYK inhibitor | LmPK inhibitor | Vaccinia mCherry | Vaccinia Venus
C=CCc1cc(Cl)ccc1OCCCn1ccnc1 | 44 | 4% | -8% | . | .
CCS(=O)(=O)CCSc1nc(-c2ccc(Br)cc2)cc(-c2ccccc2)c1C#N | 16 | -10% | . | i | -9%
O=C(NCCc1ccccc1)C(c1cccs1)N(C(=O)CCl)c1ccc(Cl)cc1 (stereo unspecified) | -100* | 0% | 0% | ? | ?
CC1(C)CC(=O)CC2(C1)NCC(c1ccccc1)c1c2[nH]c2ccccc12 (stereo unspecified) | 41 | 3% | 4% | -14% | -12%
CC(=O)c1cccc(NC(=O)N2CCCC2C(=O)NCc2ccccc2)c1 (stereo unspecified) | 28 | -2% | 5% | -9% | -1%
CC(=O)NCCNC(=O)C1Cc2c(-c3ccc4c(c3)OCO4)ccnc2O1 (stereo unspecified) | 68 | 1% | . | 37% | 7%
COc1ccc(NC(=O)CCc2c(C)nc3cc(-c4cccc(F)c4)nn3c2C)cc1Cl | -31 | 2% | . | -4% | -6%
CN(C)c1ccc(/C=C/C=C/c2sc3ccccc3[n+]2C)cc1 | -95* | -29% | -26% | -25% | -14%
COC(=O)/C(=C\c1ccc(O)cc1)c1nc2ccccc2[nH]1 | 29 | 10% | 0% | -15% | -16%
c1ccc(Nc2nc(N3CCCC3)nc(N3CCOCC3)n2)cc1 | 22 | -7% | . | . | .
COc1cccc(/C=N/Nc2cc(Cl)nc(C)n2)c1O | 54 | 0% | 1% | . | .
CN(C)CC(CCC(CN(C)C)C(O)(c1ccccc1)c1ccccc1)C(O)(c1ccccc1)c1ccccc1 (stereo unspecified) | -98* | -8% | 0% | ? | -12%
COc1cc(C2N(Cc3ccccc3)CCN2Cc2ccccc2)ccc1OC(C)=O | 35 | -5% | 0% | . | .
COC(=O)c1c(Cc2ccccc2Cl)c[nH]c1C | -67* | 0% | 3% | -9% | -11%
O=[N+]([O-])c1ccc(/C=N/Nc2ccc3ccccc3c2)o1 | -72* | -4% | -14% | . | .
Cc1ccc(N(C(=O)c2csnn2)C(C(=O)NC2CCCCC2)c2ccncc2)cc1 (stereo unspecified) | -64* | -6% | -5% | -16% | -13%
O=C(c1ccco1)N1CCN(C(=O)c2cc(-c3ccccc3)nc3ccccc23)CC1 | 69 | -11% | -2% | -9% | -6%
COc1ccc(C(=O)N[C@H](C(=O)Nc2nc3ccccc3[nH]2)C(C)C)cc1 | -86* | 0% | -10% | ? | ?
CCC(C)NS(=O)(=O)c1ccc(S(=O)(=O)N2CC=C(c3ccc(F)cc3)CC2)cc1 (stereo unspecified) | -73* | 0% | -1% | -27% | -24%
O=C(c1ccccc1)c1cc([N+](=O)[O-])ccc1N1CCCC1 | -61* | -4% | 7% | ? | -23%
O=C(/C=C/c1ccc(OC(F)F)cc1)Nc1cccc(S(=O)(=O)NC2=NCCCCC2)c1 | -69* | -7% | -5% | ? | ?
CCOc1ccccc1NC(=O)C(OC(=O)c1ccccc1NS(=O)(=O)c1cccs1)c1ccccc1 (stereo unspecified) | ? | 4% | 0% | -17% | -19%
Cc1ccc(NC(=O)CCCOc2ccccc2)cc1S(=O)(=O)N1CCOCC1 | -13 | -12% | . | . | .
COc1ccc(-c2cc(C(=O)NCCc3ccccc3)c3c(-c4ccc(Cl)cc4)[nH]nc3n2)cc1 | -98* | -3% | . | ? | ?
Cc1cc2cccc(C)c2nc1SCC(=O)NNC(=O)c1ccco1 | ? | 3% | -4% | -10% | -14%
Cc1cc(/C=C\c2nc(O)c([N+](=O)[O-])c(=O)[nH]2)c(C)n1-c1ccccc1 | -14 | 2% | -2% | -3% | -8%
